# Experimental data from the supplement of paper PMC8728848.
# The sample as a whole holds a higher share of the strongest signals than the screen did.
# Key:
# Experiment in all cases: glycan array binding signal (z-score within array); higher = stronger binding
# Details in all cases: glycan notation: IUPAC condensed, linker removed
# [1] = biological target: Fuc(a1-2)Gal6S(b1-4)Glc6S
# Procedure, shortened: (§1)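 Columns mapping to the same glycan were averaged after glycan names were converted to IUPAC-condensed notation. The data come from 3228 arrays in the Consortium for Functional Glycomics database, limited to those with an available protein sequence. Binding is reported as a within-array Z-score averaged across arrays of one protein sequence and across linkers.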
# [2] = biological target: Fuc(a1-2)[Gal(a1-3)]Gal(b1-3)GlcNAc(b1-3)GalNAc
# Procedure, shortened: as §1
# [3] = biological target: Fuc(a1-2)[Gal(a1-4)]Gal(b1-4)GlcNAc
# Procedure, shortened: as §1
# [4] = biological target: Fuc(a1-2)[GalNAc(a1-3)]Gal(b1-3)GalNAc(b1-3)Gal(a1-4)Gal(b1-4)Glc
# Procedure, shortened: as §1
# [5] = biological target: Fuc(a1-2)[GalNAc(a1-3)]Gal(b1-3)GlcNAc(b1-2)Man(a1-3)[Fuc(a1-2)[GalNAc(a1-3)]Gal(b1-3)GlcNAc(b1-2)Man(a1-6)]Man(b1-4)GlcNAc(b1-4)GlcNAc
# Procedure, shortened: as §1
# [6] = biological target: Fuc(a1-2)[GalNAc(a1-3)]Gal(b1-4)[Fuc(a1-3)]GlcNAc
# Procedure, shortened: as §1
# [7] = biological target: Fuc(a1-3)[Gal(b1-4)]GlcNAc(b1-2)Man(a1-3)[Fuc(a1-3)[Gal(b1-4)]GlcNAc(b1-2)Man(a1-6)]Man(b1-4)GlcNAc(b1-4)[Fuc(a1-6)]GlcNAc
# Procedure, shortened: as §1
# [8] = biological target: Fuc(a1-3)[Gal(b1-4)]GlcNAc(b1-3)Gal(b1-4)[Fuc(a1-3)]GlcNAc
# Procedure, shortened: as §1
# [9] = biological target: Gal(a1-2)Gal
# Procedure, shortened: as §1
# [10] = biological target: Gal(a1-3)Gal(b1-4)GlcNAc(b1-2)Man(a1-3)[Gal(a1-3)Gal(b1-4)GlcNAc(b1-2)Man(a1-6)]Man(b1-4)GlcNAc(b1-4)GlcNAc
# Procedure, shortened: as §1
# [11] = biological target: Gal(b1-3)GlcNAc(b1-2)Man(a1-3)[GlcNAc(b1-4)][Gal(b1-3)GlcNAc(b1-2)Man(a1-6)]Man(b1-4)GlcNAc(b1-4)GlcNAc
# Procedure, shortened: as §1
# [12] = biological target: Gal(b1-3)GlcNAc(b1-3)Gal(b1-3)GlcNAc
# Procedure, shortened: as §1
# [13] = biological target: Gal(b1-3)[Fuc(a1-4)]GlcNAc
# Procedure, shortened: as §1
# [14] = biological target: Gal(b1-3)[Fuc(a1-4)]GlcNAc(b1-3)Gal(b1-3)[Fuc(a1-4)]GlcNAc
# Procedure, shortened: as §1
# [15] = biological target: Gal(b1-3)[GlcNAc(b1-6)]GalNAc
# Procedure, shortened: as §1
# [16] = biological target: Gal(b1-4)GlcNAc(b1-2)Man(a1-3)[Gal(b1-4)GlcNAc(b1-2)Man(a1-6)]Man(b1-4)GlcNAc(b1-4)GlcNAc
# Procedure, shortened: as §1
# [17] = biological target: Gal(b1-4)GlcNAc(b1-2)Man(a1-3)[Gal(b1-4)GlcNAc(b1-2)Man(a1-6)][GlcNAc(b1-4)]Man(b1-4)GlcNAc(b1-4)[Fuc(a1-6)]GlcNAc
# Procedure, shortened: as §1
# [18] = biological target: Gal(b1-4)GlcNAc(b1-2)Man(a1-3)[Man(a1-6)]Man(b1-4)GlcNAc(b1-4)GlcNAc
# Procedure, shortened: as §1
# [19] = biological target: Gal(b1-4)GlcNAc(b1-2)Man(a1-6)[GlcNAc(b1-2)Man(a1-3)]Man(b1-4)GlcNAc(b1-4)GlcNAc
# Procedure, shortened: as §1
# [20] = biological target: Gal(b1-4)GlcNAc(b1-2)[Gal(b1-4)GlcNAc(b1-4)]Man(a1-3)[Gal(b1-4)GlcNAc(b1-2)[Gal(b1-4)GlcNAc(b1-6)]Man(a1-6)]Man(b1-4)GlcNAc(b1-4)GlcNAc
# Procedure, shortened: as §1
# [21] = biological target: Gal(b1-4)GlcNAc(b1-2)[Gal(b1-4)GlcNAc(b1-6)]Man(a1-6)[Gal(b1-4)GlcNAc(b1-2)Man(a1-3)]Man(b1-4)GlcNAc(b1-4)[Fuc(a1-6)]GlcNAc
# Procedure, shortened: as §1
# [22] = biological target: Gal(b1-4)GlcNAc(b1-3)Gal(b1-4)GlcNAc
# Procedure, shortened: as §1
# [23] = biological target: Gal(b1-4)GlcNAc(b1-3)Gal(b1-4)GlcNAc(b1-2)Man(a1-3)[Gal(b1-4)GlcNAc(b1-3)Gal(b1-4)GlcNAc(b1-2)Man(a1-6)]Man(b1-4)GlcNAc(b1-4)GlcNAc
# Procedure, shortened: as §1
# [24] = biological target: Gal(b1-4)GlcNAc(b1-3)Gal(b1-4)GlcNAc(b1-2)Man(a1-3)[Gal(b1-4)GlcNAc(b1-3)Gal(b1-4)GlcNAc(b1-2)Man(a1-6)]Man(b1-4)GlcNAc(b1-4)[Fuc(a1-6)]GlcNAc
# Procedure, shortened: as §1
# [25] = biological target: Gal(b1-4)GlcNAc(b1-3)Gal(b1-4)GlcNAc(b1-3)Gal(b1-4)GlcNAc(b1-2)Man(a1-3)[Gal(b1-4)GlcNAc(b1-3)Gal(b1-4)GlcNAc(b1-3)Gal(b1-4)GlcNAc(b1-2)Man(a1-6)]Man(b1-4)GlcNAc(b1-4)GlcNAc
# Procedure, shortened: as §1
# [26] = biological target: Gal(b1-4)GlcNAc(b1-3)Gal(b1-4)GlcNAc(b1-3)Gal(b1-4)GlcNAc(b1-2)Man(a1-3)[Gal(b1-4)GlcNAc(b1-3)Gal(b1-4)GlcNAc(b1-3)Gal(b1-4)GlcNAc(b1-2)Man(a1-6)]Man(b1-4)GlcNAc(b1-4)[Fuc(a1-6)]GlcNAc
# Procedure, shortened: as §1
# [27] = biological target: Gal(b1-4)GlcNAc(b1-3)Gal(b1-4)GlcNAc(b1-3)Gal(b1-4)GlcNAc(b1-3)Gal(b1-4)GlcNAc(b1-2)Man(a1-3)[Gal(b1-4)GlcNAc(b1-3)Gal(b1-4)GlcNAc(b1-3)Gal(b1-4)GlcNAc(b1-3)Gal(b1-4)GlcNAc(b1-2)Man(a1-6)]Man(b1-4)GlcNAc(b1-4)GlcNAc
# Procedure, shortened: as §1
binder,measurement,setting,value
PX14367A-bth-493-35-493 (Bacteroides thetaiotaomicron) (protein) VSSDQVAVAGNAERLFNGAWYNLFEYGTTYANIGYRALQCQDDMMASDVVSRPKYGFNSSYQFNDVAIPSDGRTSFAWYLIYKTIDNCNTAISIKGDSEELRQAQGQALALRAFCYLHLVQHYQFTYLKDKDAPCVPIYTEPTTSGTKPKGKSTVAQVYQQIFDDLNLAQDYLTNYVRKGDGQKFKPNTDVVNGLMARAYLLTGQWGEAAKAAEAARKGYSLMTTTAEYEGFNNISNKEWIWGSPQTLSQSDASYNFYYLDATYVGAYSSFMADPHLMDTFVKGDIRLPLFQWMREGYLGYKKFHMRSDDTADLVLMRSAEMYLIEAEAKVRDGVALDQAVAPLNTLRTARGVGNYDVTGKTKEQVIDEILMERRRELWGEGFGITDVLRNQKAVERMALSEDMQKTEVDCWQEGGSFAKRNPLGHWFLNFPDGKAFSANSSYYLYAIPEKEINANPNL,glycan array binding signal (z-score),[1],-0.358
same,glycan array binding signal (z-score),[2],-0.51
same,glycan array binding signal (z-score),[3],-0.256
same,glycan array binding signal (z-score),[4],-0.668
same,glycan array binding signal (z-score),[5],0.408
same,glycan array binding signal (z-score),[6],-0.482
same,glycan array binding signal (z-score),[7],-0.25
same,glycan array binding signal (z-score),[8],-0.421
same,glycan array binding signal (z-score),[9],-0.084
same,glycan array binding signal (z-score),[10],3.93
same,glycan array binding signal (z-score),[11],1.39
same,glycan array binding signal (z-score),[12],-0.152
same,glycan array binding signal (z-score),[13],-0.11
same,glycan array binding signal (z-score),[14],-0.392
same,glycan array binding signal (z-score),[15],-0.406
same,glycan array binding signal (z-score),[16],1.44
same,glycan array binding signal (z-score),[17],-0.354
same,glycan array binding signal (z-score),[18],3.6
same,glycan array binding signal (z-score),[19],-0.174
same,glycan array binding signal (z-score),[20],-0.334
same,glycan array binding signal (z-score),[21],-0.167
same,glycan array binding signal (z-score),[22],-0.81
same,glycan array binding signal (z-score),[23],3.94
same,glycan array binding signal (z-score),[24],7.69
same,glycan array binding signal (z-score),[25],2.81
same,glycan array binding signal (z-score),[26],2.6
same,glycan array binding signal (z-score),[27],1.4
